Records with an inconclusive call do not appear. A call without a number means that no potency is given here. Values without a mark were called inactive. Active and inactive are the calls of the source. Unless noted, calls follow the shape of the dose curve; as a rule, active = well fitted curve in the direction sought with a large enough effect in the repeat runs; inconclusive = weak or mixed curves; inactive = no such curve, though single readings can be large; an effect the other way counts as inactive or inconclusive.
Legend:
[1] = qHTS assay to identify small molecule agonists of the peroxisome proliferator-activated receptor delta (PPARd) signaling pathway - cell viability counter screen (AID 743211); also: nearly all actives have a fitted effect of over 55% in size; also: potency is read from the fitted curve at half-maximal effect
How it was run: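 Multiplexed format: after the 2 h room-temperature LiveBLAzer B/G FRET step, CellTiter-Glo was added to the same wells. Luminescence after 30 min gave cell viability; compound exposure was 17 h at 37C.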

[2] = qHTS assay to identify small molecule antagonists of the peroxisome proliferator-activated receptor delta (PPARd) signaling pathway - cell viability counter screen (AID 743213); also: nearly all actives have a fitted effect of over 50% in size; also: potency is read from the fitted curve at half-maximal effect
How it was run: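 Agonist-stimulated (L165041, 300 nM final) HEK293H PPARd UAS-bla cells are exposed to compounds for 17 h at 37 C, and ATP-based luminescence (CellTiter-Glo) from the same wells reports cytotoxicity.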

[3] = target: Peroxisome proliferator-activated receptor delta (Homo sapiens) (UniProt Q03181); test: qHTS assay to identify small molecule antagonists of the peroxisome proliferator-activated receptor delta (PPARd) signaling pathway (AID 743215; active = well fitted inhibition curve with a large enough effect in the signal ratio in the repeat runs, not every such curve was filed as active; the % refers to the signal ratio; also: series mostly up to about 62 µM)
How it was run: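 HEK293H GeneBLAzer PPARd UAS-bla reporter cells; cpd + L165041 300 nM final, 17 h 37 C; LiveBLAzer B/G FRET substrate 2 h RT; fluorescence intensity read-out. Antagonist mode.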

[4] = qHTS assay to identify small molecule agonists of the farnesoid-X-receptor (FXR) signaling pathway - cell viability counter screen (AID 743218); also: nearly all actives have a fitted effect of over 45% in size; also: potency is read from the fitted curve at half-maximal effect
How it was run: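 Luminescence from CellTiter-Glo, read after 30 min at RT, reports viability of GeneBLAzer FXR-UAS-bla HEK 293T cells treated 16 h with compounds in the wells used for the beta-lactamase reporter.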

[5] = qHTS assay to identify small molecule antagonists of the farnesoid-X-receptor (FXR) signaling pathway - cell viability counter screen (AID 743221; active = well fitted cell-killing curve with a large enough effect in the repeat runs, not every such curve was filed as active; also: nearly all actives have a fitted effect of over 50% in size)
How it was run: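 CellTiter-Glo, 30 min RT, luminescence; same wells as the LiveBLAzer FRET read. Cells: FXR-UAS-bla HEK 293T. Treatment: compound with chenodeoxycholic acid 50 uM final, 16 h at 37 C.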

[6] = target: Vitamin D3 receptor (Homo sapiens) (UniProt P11473); test: qHTS assay to identify small molecule agonists of the vitamin D receptor (VDR) signaling pathway (AID 743222; calls by dose curve)
How it was run: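 Beta-lactamase reporter readout (LiveBLAzer B/G FRET, 2 h RT) in VDR-bla cells after 16 h compound treatment at 37C, 5% CO2; cells pre-incubated 4 h before pin transfer of DMSO solutions.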

[7] = qHTS assay to identify small molecule agonists of the vitamin D receptor (VDR) signaling pathway - cell viability counter screen (AID 743224); also: nearly all actives have a fitted effect of over 50% in size; also: potency is read from the fitted curve at half-maximal effect
How it was run: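 Cytotoxicity counter screen: VDR-bla cells, 16 h compound exposure at 37C, 5% CO2; CellTiter-Glo luminescence, 30 min RT, same wells as bla read.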

[8] = qHTS assay to identify small molecule antagonists of the vitamin D receptor (VDR) signaling pathway - cell viability counter screen (AID 743225); also: nearly all actives have a fitted effect of over 50% in size; also: potency is read from the fitted curve at half-maximal effect
How it was run: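 Cytotoxicity toward the VDR-bla HEK 293T line was scored by ATP-based CellTiter-Glo luminescence, read in the wells already used for the beta-lactamase readout after 16 h compound treatment under 3 nM 1-alpha,25-dihydroxyvitamin D3 stimulation.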

[9] = qHTS assay to identify small molecule agonists of the NFkB signaling pathway (AID 1159509; active = well fitted curve in the direction sought with a large enough effect in the signal ratio in the repeat runs, not every such curve was filed as active; the % refers to the signal ratio; also: series mostly up to about 61 µM)
How it was run: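 Agonist activity was read as beta-lactamase-driven FRET change (460 and 530 nm emission, 405 nm excitation) following 1.5 hr substrate loading at room temperature. Beforehand, ME-180 NFkB-bla reporter cells were treated with compounds for 5 hr at 37 C.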

[10] = qHTS assay to identify small molecule agonists of the NFkB signaling pathway - cell viability counter screen (AID 1159515; calls by dose curve; also: series mostly up to about 61 µM; nearly all actives have a fitted effect of over 55% in size)
How it was run: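 ME-180 NFkB-bla cells, 2,000/well; overnight attach; compound 5 hr, 37 C/5% CO2; LiveBLAzer substrate 1.5 hr RT; then CellTiter-Glo in same wells, 30 min RT, luminescence read.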

[11] = qHTS assay to identify small molecule agonists of the endoplasmic reticulum stress response signaling pathway (AID 1159516; active = well fitted activation curve with a large enough effect in the signal ratio in the repeat runs, not every such curve was filed as active; the % refers to the signal ratio)
How it was run: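 HeLa ESRE-bla reporter line; cpd 5 h, 37 C/5% CO2; LiveBLAzer B/G FRET substrate 2 h RT; ex 405, em 460/530 nm.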

[12] = qHTS assay to identify small molecule agonists of the endoplasmic reticulum stress response signaling pathway - cell viability counter screen (AID 1159517; calls by dose curve)
How it was run: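 Cpd-treated ESRE-bla HeLa (5 hr, 37 C) → LiveBLAzer 2 hr RT → CellTiter-Glo 30 min RT → luminescence.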

[13] = qHTS assay to identify small molecule antagonists of the retinoid-related orphan receptor gamma (ROR-gamma) signaling pathway - cell viability counter screen (AID 1159520); also: nearly all actives have a fitted effect of over 50% in size
How it was run: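 Tet-on ROR gamma CHO cells (1,000/well) were plated 4 hr, given compounds in DMSO for 2 hr at 37 C, then induced with 1 uM final doxycycline for 16 hr. Viability was read as ATP by CellTiter-Glo luminescence after 30 min.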

[14] = qHTS assay to identify small molecule agonists of the AP-1 signaling pathway - cell viability counter screen (AID 1159525; calls by dose curve; also: nearly all actives have a fitted effect of over 55% in size)
How it was run: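 Each titration point was normalised to DMSO and tetra n-octyl ammonium bromide controls. The read was Cell Titer Glo luminescence after 30 min at RT, following 5 h compound exposure of ME-180 AP-1-bla cells at 37 °C.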

[15] = qHTS assay to identify small molecule agonists of the AP-1 signaling pathway (AID 1159526; calls by dose curve)
[16] = target: Bile acid receptor (Homo sapiens) (UniProt Q96RI1); test: qHTS assay to identify small molecule antagonists of the farnesoid-X-receptor (FXR) signaling pathway (AID 743217; active = well fitted inhibition curve with a large enough effect in the signal ratio in the repeat runs, not every such curve was filed as active; the % refers to the signal ratio)
How it was run: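 Read-out: beta-lactamase FRET fluorescence (LiveBLAzer B/G substrate, 2 h, room temperature) in GeneBLAzer FXR-UAS-bla HEK 293T cells. Compounds were co-dosed with 50 uM chenodeoxycholic acid (final) and incubated 16 h at 37 °C.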

[17] = target: Bile acid receptor (Homo sapiens) (UniProt Q96RI1); test: qHTS assay to identify small molecule agonists of the farnesoid-X-receptor (FXR) signaling pathway (AID 743220; active = well fitted activation curve with a large enough effect in the signal ratio in the repeat runs, not every such curve was filed as active; the % refers to the signal ratio)
How it was run: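 FXR-UAS-bla HEK 293T cells carrying a UAS-driven beta-lactamase reporter were plated for 5 h at 37C/5% CO2, then exposed to DMSO-dissolved Tox21 10K compounds for 16 h at 37C. A LiveBLAzer B/G FRET substrate was loaded for 2 h at room temperature before fluorescence reading.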

[18] = target: Vitamin D3 receptor (Homo sapiens) (UniProt P11473); test: qHTS assay to identify small molecule antagonists of the vitamin D receptor (VDR) signaling pathway (AID 743223; active = well fitted inhibition curve with a large enough effect in the signal ratio in the repeat runs, not every such curve was filed as active; the % refers to the signal ratio)
How it was run: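 After VDR-bla cells are plated and left 4 h at 37C, DMSO-dissolved compounds and 3 nM (final) calcitriol agonist are added. Incubation continues 16 h at 37C; FRET beta-lactamase substrate then develops 2 h at room temperature.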

[19] = target: Peroxisome proliferator-activated receptor delta (Homo sapiens) (UniProt Q03181); test: qHTS assay to identify small molecule agonists of the peroxisome proliferator-activated receptor delta (PPARd) signaling pathway (AID 743212; calls by dose curve)
How it was run: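 Cells expressing a UAS-driven beta-lactamase reporter (PPARd-bla HEK293H) were given test compounds after a 5 h settle and kept at 37 C. Reporter activity was then measured as FRET fluorescence using LiveBLAzer B/G substrate.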

Sequence of Bile acid receptor (Homo sapiens) (Q96RI1 whole entry, looked up): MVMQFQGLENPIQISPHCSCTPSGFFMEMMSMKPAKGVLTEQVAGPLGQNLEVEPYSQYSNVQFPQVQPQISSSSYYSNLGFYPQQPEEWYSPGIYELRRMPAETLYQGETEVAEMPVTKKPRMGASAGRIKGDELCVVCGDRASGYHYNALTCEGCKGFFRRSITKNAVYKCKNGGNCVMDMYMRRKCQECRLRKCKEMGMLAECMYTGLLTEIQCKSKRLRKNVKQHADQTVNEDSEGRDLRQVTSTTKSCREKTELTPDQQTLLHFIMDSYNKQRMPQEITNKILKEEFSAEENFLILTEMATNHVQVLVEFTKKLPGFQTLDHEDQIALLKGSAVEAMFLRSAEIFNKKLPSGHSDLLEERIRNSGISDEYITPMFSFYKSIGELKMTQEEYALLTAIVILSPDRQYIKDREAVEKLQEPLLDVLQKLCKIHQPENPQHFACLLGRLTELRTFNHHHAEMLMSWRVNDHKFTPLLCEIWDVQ
Sequence of Vitamin D3 receptor (Homo sapiens) (P11473 whole entry, looked up): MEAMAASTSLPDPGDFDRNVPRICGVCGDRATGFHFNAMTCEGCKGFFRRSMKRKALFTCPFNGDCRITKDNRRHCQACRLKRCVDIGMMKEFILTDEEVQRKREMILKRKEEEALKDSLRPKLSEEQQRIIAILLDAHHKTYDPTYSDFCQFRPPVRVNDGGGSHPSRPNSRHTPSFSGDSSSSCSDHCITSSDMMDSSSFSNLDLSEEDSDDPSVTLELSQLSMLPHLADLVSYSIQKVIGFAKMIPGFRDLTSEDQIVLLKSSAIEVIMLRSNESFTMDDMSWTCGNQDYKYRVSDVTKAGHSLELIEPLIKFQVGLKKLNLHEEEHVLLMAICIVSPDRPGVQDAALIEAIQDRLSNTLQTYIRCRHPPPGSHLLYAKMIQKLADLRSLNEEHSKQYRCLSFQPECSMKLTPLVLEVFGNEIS
Sequence of Peroxisome proliferator-activated receptor delta (Homo sapiens) (Q03181 whole entry, looked up): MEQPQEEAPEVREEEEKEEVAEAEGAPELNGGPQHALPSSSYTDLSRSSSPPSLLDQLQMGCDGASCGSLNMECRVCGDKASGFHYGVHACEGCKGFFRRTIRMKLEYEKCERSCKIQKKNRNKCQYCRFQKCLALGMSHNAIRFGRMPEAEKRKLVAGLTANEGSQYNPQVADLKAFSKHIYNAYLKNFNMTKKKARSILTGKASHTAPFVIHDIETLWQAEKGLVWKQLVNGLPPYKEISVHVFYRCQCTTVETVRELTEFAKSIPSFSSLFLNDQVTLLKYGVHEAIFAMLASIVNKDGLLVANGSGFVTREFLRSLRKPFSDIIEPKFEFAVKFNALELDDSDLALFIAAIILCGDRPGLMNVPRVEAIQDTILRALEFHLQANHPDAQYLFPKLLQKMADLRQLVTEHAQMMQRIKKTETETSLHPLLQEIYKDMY

Structure (SMILES): CC1=NN(c2ccc(C(=O)O)cc2)C(=O)C1
- Potency [1]: inactive
- Potency [2]: inactive
- Potency [3]: inactive
- Potency [4]: inactive
- Potency [5]: inactive
- outcome [6]: inactive
- Potency [7]: inactive
- Potency [8]: inactive
- outcome [9]: inactive
- outcome [10]: inactive
- outcome [11]: inactive
- outcome [12]: inactive
- Potency [13]: inactive
- outcome [14]: inactive
- outcome [15]: inactive

Structure (SMILES): ON(Cc1ccccc1)Cc1ccccc1
- Potency [1]: inactive
- Potency [2]: inactive
- Potency [3]: inactive
- Potency [4]: inactive
- Potency [5]: inactive
- outcome [6]: inactive
- Potency [8]: inactive
- outcome [9]: inactive
- outcome [10]: inactive
- outcome [11]: inactive
- outcome [12]: inactive
- Potency [13]: inactive
- outcome [14]: inactive
- outcome [15]: inactive

Structure (SMILES): CN1CCN(CCCN2c3ccccc3Sc3ccc(S(=O)(=O)N(C)C)cc32)CC1
- Potency [1]: 26.6 µM (active)
- Potency [2]: 26.6 µM (active)
- Potency [4]: 29.8 µM (active)
- Potency [8]: 23.9 µM (active)
- outcome [9]: inactive
- outcome [10]: inactive
- outcome [11]: inactive
- outcome [12]: inactive
- Potency [13]: inactive
- outcome [14]: inactive
- outcome [15]: inactive

Structure (SMILES): O=C(CCCCCCCCC#CI)Oc1ccccc1
- Potency [1]: inactive
- Potency [2]: inactive
- Potency [3]: inactive
- Potency [16]: inactive
- Potency [4]: inactive
- Potency [17]: inactive
- Potency [5]: inactive
- outcome [6]: inactive
- outcome [18]: inactive
- Potency [7]: inactive
- Potency [8]: inactive
- outcome [9]: inactive
- outcome [10]: inactive
- outcome [11]: inactive
- outcome [12]: inactive
- Potency [13]: inactive
- outcome [14]: inactive
- outcome [15]: inactive

Structure (SMILES): O=S1OCCO1
- Potency [1]: inactive
- Potency [2]: inactive
- Potency [4]: inactive
- Potency [5]: inactive
- outcome [6]: inactive
- outcome [18]: inactive
- Potency [7]: inactive
- Potency [8]: inactive
- outcome [9]: inactive
- outcome [10]: inactive
- outcome [11]: inactive
- outcome [12]: inactive
- Potency [13]: inactive
- outcome [14]: inactive
- outcome [15]: inactive

Structure (SMILES): CC(=O)[C@H]1CC[C@H]2[C@@H]3C=CC4=CC(=O)CC[C@@]4(C)[C@@H]3CC[C@]12C
- Potency [1]: inactive
- Potency [2]: inactive
- Potency [17]: inactive
- Potency [5]: inactive
- Potency [7]: inactive
- Potency [8]: inactive
- outcome [9]: inactive
- outcome [10]: inactive
- outcome [11]: inactive
- outcome [12]: inactive
- Potency [13]: inactive
- outcome [14]: inactive
- outcome [15]: inactive

Structure (SMILES): CCC(=O)Oc1ccc(/C(CC)=C(\CC)c2ccc(OC(=O)CC)cc2)cc1
- Potency [1]: 54.9 µM (active)
- Potency [19]: inactive
- Potency [5]: inactive
- outcome [18]: inactive
- Potency [7]: 54.9 µM (active)
- Potency [8]: inactive
- outcome [9]: inactive
- outcome [10]: inactive
- outcome [11]: inactive
- outcome [12]: inactive
- Potency [13]: inactive
- outcome [14]: inactive
- outcome [15]: inactive

Structure (SMILES): CNCCCC1c2ccccc2C=Cc2ccccc21
- Potency [1]: 10.6 µM (active)
- Potency [2]: 23.7 µM (active)
- Potency [4]: 23.7 µM (active)
- outcome [18]: inactive
- Potency [7]: 29.8 µM (active)
- outcome [9]: inactive
- outcome [10]: inactive
- outcome [11]: inactive
- outcome [12]: inactive
- Potency [13]: inactive
- outcome [14]: inactive
- outcome [15]: inactive

Structure (SMILES): Cc1cc(O)c2c(O)c3c(O)cccc3cc2c1
- Potency [1]: inactive
- Potency [2]: inactive
- Potency [16]: inactive
- Potency [4]: inactive
- Potency [5]: inactive
- Potency [8]: inactive
- outcome [9]: inactive
- outcome [10]: inactive
- outcome [11]: inactive
- outcome [12]: inactive
- Potency [13]: inactive
- outcome [14]: inactive
- outcome [15]: inactive

Structure (SMILES): CO[Si](C)(OC)OC
- Potency [1]: inactive
- Potency [2]: inactive
- Potency [4]: inactive
- Potency [17]: inactive
- Potency [5]: inactive
- outcome [6]: inactive
- outcome [18]: inactive
- Potency [7]: inactive
- Potency [8]: inactive
- outcome [9]: inactive
- outcome [10]: inactive
- outcome [11]: inactive
- outcome [12]: inactive
- Potency [13]: inactive
- outcome [14]: inactive
- outcome [15]: inactive

— PubChem BioAssay (Tox21)
